Compound activity (PubChem BioAssay)
In the library only some 4.1% were active in any assay of this set; here they are far more common.
pCIP destab = lowers stability of the mouse p/CIP coactivator protein | decrease of EGFP signal, % at 10 µM | F442A p/CIP-EGFP cells, EGFP fluorescence, 16 h | actives 0.01% (n = 290,000) | Q05BA5;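 active = EGFP signal decrease of at least 30% at 10 µM or well 3 SD below plate mean, unless failing retest; inactive = the rest, including hits failing retest or dose response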
GRIN3A LBD mod = modulates the human NR3A ligand-binding domain | actives 2.5% (n = 340,000) | Tm shift relative to glycine control, % at 25 µM | NR3A LBD differential scanning fluorimetry, Tm shift; 0% = protein alone, 100% = glycine-bound protein;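 active = melting temperature shift of at least 10% of the positive control shift, at one fixed dose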
MPTP block = blocks calcium-induced mitochondrial swelling | inhibition, % at 10 µM | actives 1.4% (n = 360,000) | isolated mouse mitochondria, Ca2+ swelling absorbance, 30 min;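 active = inhibition of 50% or more, scaled per plate between neutral and stimulator controls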
MIN6 prolif = induces beta-cell replication in MIN6 cells. AID 2380. MIN6 cells proliferation, ATPlite luminescence, 48 h; cells starved in 0.2% serum; 100% = growth in 10% serum. actives 0.29% (n = 330,000). proliferation, % at 10 µM;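 active = compounds whose signal lies at least 3.5 SD above the mean of all wells on their plate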
FAS-TE inh = inhibitors of human fatty acid synthase thioesterase domain. recombinant FAS-TE, OMFH fluorogenic substrate, fluorescence endpoint. actives 0.67% (n = 360,000). P49327. inhibition, % at 15 µM. AID 602261;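 active = compounds whose normalised, plate-corrected inhibition of enzyme fluorescence in the single-dose primary screen is 50% or more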
FAS-TE conf = FAS thioesterase (human) inhibition, confirmation; AID 624325; recombinant FAS-TE, OMFH fluorogenic substrate, fluorescence; inhibition, % at 15 µM; shares compounds with FAS-TE inh; actives 45% (n = 2,300);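 active = compounds inhibiting the enzyme by at least 50% at 15 µM in any one of the replicates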
Hits are given with their value; – = inactive; · = no result given.

SMILES | pCIP destab | GRIN3A LBD mod | MPTP block | MIN6 prolif | FAS-TE inh | FAS-TE conf
COCCNC(=S)N(CCc1c(C)[nH]c2ccc(Cl)cc12)Cc1cccnc1 | – | – | – | – | – | ·
CCN(CC)C(=O)C1=C(C)N(CCCOC)C(=O)C(CC(=O)NCCCCc2ccccc2)C1 (stereo not given) | · | · | – | · | – | ·
C=C(C(=O)Oc1ccccc1C(C)(C)C)c1ccccc1 | · | · | · | – | · | ·
C[C@H]1CN([C@@H](C)CO)C(=O)c2cc(NC(=O)Nc3cccc4ccccc34)ccc2O[C@@H]1CN(C)Cc1ccc(-c2ccccc2)cc1 | · | 10.8 | – | – | 59.8 | –
O=C(c1cc(C2CCCCN2S(=O)(=O)c2ccc(F)cc2F)on1)N1CCOCC1 (stereo not given) | · | · | – | · | – | ·
COc1ccc2c(c1)OC[C@H]1[C@H]2N2C(=O)c3cc(OC)ccc3NC(=O)[C@@]2(C)[C@H]1c1ccccc1 | · | – | – | – | 95 | 54
O=C(Cn1c(=O)c2c(ncn2Cc2ccccc2)n(Cc2ccccc2)c1=O)N1CCc2ccccc21 | – | – | – | – | 65.7 | –
O=C(NCCCCc1ccccc1)C1CC(c2cccc([N+](=O)[O-])c2)=NO1 (stereo not given) | – | – | – | – | 66 | 76
COc1ccc(-n2cc(C(=O)Nc3cc([N+](=O)[O-])ccc3OC)c3ccccc3c2=O)cc1 | – | – | – | – | 55 | –
CC(C)(C)OC(=O)N[C@@H](CCCCNC(=O)OCc1ccccc1)c1nnc([C@H](CCCCNC(=O)OCc2ccccc2)NC(=O)OC(C)(C)C)o1 | – | – | – | – | 66 | –
O=C(COc1ncnc2ccccc12)Nc1cc([N+](=O)[O-])ccc1Cl | – | – | – | – | 51 | –
CCOC(=O)[C@@H]1[C@H]2COc3ccc(Br)cc3[C@@H]2N2C(=O)N(c3cccc(Cl)c3)C(=O)[C@@]12C | · | – | – | – | 73 | 52
O=C(O)CSc1cc(C(=O)c2ccccc2O)cn2c(=O)c3c(-c4ccccc4)csc3nc12 | – | – | – | – | 70 | 79
CC(=O)N1N=C(c2ccncc2)OC12CCCCC2 | – | – | – | – | – | ·
CC1=C(C(=O)N2CCOCC2)CC(CC(=O)NC2CCCC2)C(=O)N1CCCN1CCCC1=O (stereo not given) | · | · | – | · | – | ·
COCCNC(=O)C1(C)Cc2c(-c3ccc(N(C)C)cc3)ccnc2O1 (stereo not given) | · | · | – | · | – | ·
C[C@@]12C(=O)N(Cc3ccc(F)cc3)CC(=O)N1[C@H]1c3cc(Cl)ccc3OC[C@@H]1[C@@H]2c1ccccc1 | · | – | – | – | 84 | –
COc1ccc2c(c1)OC[C@H]1[C@H]2N2C(=O)CN(Cc3ccc(F)cc3)C(=O)[C@@]2(C)[C@H]1c1ccccc1 | · | – | – | – | 61 | –
CC(C)(C)OC(=O)NCCCC[C@H](NC(=O)c1nc[nH]c1C(=O)NC1CCN(C(=O)OC(C)(C)C)CC1)C(=O)OC(C)(C)C | – | – | – | – | 84 | 59
O=C(Nc1ccc(C(=O)O)cc1)Nc1ccc([N+](=O)[O-])cc1 | – | – | – | – | – | ·
Cc1ccc([N+](=O)[O-])cc1NC(=O)CCCOc1ccccc1 | – | – | – | – | 68 | 32
Cc1ccccc1C1=C/C(=C(\SS/C(C(=O)c2ccc(OCC(=O)O)c(Cl)c2Cl)=C2\C=C(c3ccccc3C)SS2)C(=O)c2ccc(OCC(=O)O)c(Cl)c2Cl)SS1 | · | – | – | · | 83 | 88
O=C(CSc1nc2nc3c(cc2c(=O)n1-c1ccccc1)CCCC3)Nc1cccc2ccccc12 | – | – | – | – | 63 | –
C/C=C/C=C/C(=O)OC(C)C(=O)Nc1cc([N+](=O)[O-])ccc1OC (stereo not given) | – | – | – | – | 73 | 60
CN(C)S(=O)(=O)c1ccc(-c2csc(-c3cccnc3)n2)cc1 | – | – | – | – | 75 | 78
SMILES | pCIP destab | GRIN3A LBD mod | MPTP block | MIN6 prolif | FAS-TE inh | FAS-TE conf
COc1ccc(CN(Cc2cc3cccc(C)c3n3nnnc23)C(=O)N2CCOCC2)cc1 | – | – | – | – | 50 | 47
COc1cccc(NC(=O)COc2c(F)c(F)c(C(F)(F)F)c(F)c2F)c1 | – | – | – | – | 58.2 | 36.7
COc1ccc(CN(C)C(=O)c2ccc(NS(=O)(=O)c3ccc4[nH]c(=O)[nH]c4c3)cc2)c(OC)c1OC | · | – | – | – | – | ·
COc1ccc2c(c1)OC[C@H]1[C@H]2N2C(=O)c3cc(Cl)ccc3NC(=O)[C@@]2(C)[C@H]1c1ccccc1 | · | – | – | – | 67 | –
Cn1cc(/C=C2\SC(=S)N(NC(=O)c3ccccc3)C2=O)c2ccccc21 | – | – | – | · | – | ·
COc1nc(-c2ccccc2)nnc1-c1ccccc1 | – | – | – | · | – | ·
COc1ccc2c(c1)C(=O)N1[C@H]3c4cc(Br)ccc4OC[C@@H]3[C@H](c3ccccc3)[C@]1(C)C(=O)N2 | · | – | – | – | 78 | 41
O=C1NC[C@H](CCCCN2CCN(CCc3ccc(O)cc3)C(=O)C2=O)N(CCc2ccc(O)cc2)C1=O | · | · | – | · | – | ·
CC1(C(=O)NS(=O)(=O)c2ccc(C#N)cc2)CCN1C(=O)C1(c2ccccc2)CC1 (stereo not given) | · | · | – | · | – | ·
COc1ccc(OC)c(Nc2nc(-c3cccc([N+](=O)[O-])c3)nc3ccccc23)c1 | – | – | – | – | – | ·
Cc1cc(C)c(NC(=O)COC(=O)c2cc([N+](=O)[O-])ccc2N2CCOCC2)c(C)c1 | – | – | – | – | 65.4 | 53.8
Cc1ccc(C)c(N2CCN(S(=O)(=O)c3ccc4c(c3)CC(C)N4C(=O)C3CC3)CC2)c1 (stereo not given) | – | – | – | – | 53.6 | –
COc1ccccc1C(=O)Nc1ccc(S(=O)(=O)N2CCc3ccccc32)cc1 | – | – | – | – | 51.0 | –
CCc1ccc([C@H]2[C@@H]3C(=O)C[C@@H]4C(=O)N(Cc5ccccc5)C(=O)[C@@H]4[C@@H]3CN2S(=O)(=O)c2ccc(C)cc2)cc1 | · | · | – | · | 59 | –
CCN(CC)S(=O)(=O)c1cc(NC(=O)C2Cc3ccccc3C(=O)O2)ccc1C (stereo not given) | – | – | – | – | – | ·
Cc1ccc(S(=O)(=O)N(C)C)cc1NC(=O)[C@H](Cc1ccccc1)N1C(=O)c2ccccc2C1=O | – | – | – | – | 53 | –
O=C(CSc1nc2ccccc2c(=O)n1-c1ccc(F)cc1F)Nc1ccc2c(c1)CCC2 | – | – | – | – | 54 | –
O=C(CC(=O)N/N=C\c1ccc([N+](=O)[O-])cc1)NCCc1ccccc1 | – | – | – | – | 52 | 50
C[C@H](NC(=O)c1nc[nH]c1C(=O)N[C@@H](CCCCNC(=O)OC(C)(C)C)C(=O)OC(C)(C)C)C(=O)OC(C)(C)C | – | – | – | – | 73 | 62
